Compound activity as filed in PubChem BioAssay.
This is a sample that favours compounds with a hit; in the whole collection about 3.7% have one here.
Vc quorum ag: quorum light induction in luxS cqsA deficient V. cholerae; V. cholerae BH1578 lux reporter, luminescence, 6 h; AID 588436; activation, % at 18.7 µM; hit rate 0.16% among 350,000; in the data active means activation mostly above about 9.7%, no sharp cut-off; inconclusive means no clear call, values can overlap the other calls; inactive means mostly below about 3.7%
BoNT-F LC inh: inhibitors of Botulinum neurotoxin F light chain protease. Multiplex microsphere protease cleavage assay, flow cytometry. inhibition, % at 10 µM. hit rate 0.22% among 360,000; in the data active means inhibition above about 35%, passing the limit was not always enough; inconclusive means no clear call, values can overlap the other calls; further: plate controls were buffer without enzyme for full effect and enzyme alone for no effect
Anthrax LF prot: blocks Bacillus anthracis lethal factor protease. multiplex microsphere protease cleavage assay, LF. inhibition, % at 10 µM. hit rate 0.12% among 360,000. AID 588501; further: plate controls were buffer without enzyme for full effect and enzyme alone for no effect
Target sequence (P15917 whole entry, looked up): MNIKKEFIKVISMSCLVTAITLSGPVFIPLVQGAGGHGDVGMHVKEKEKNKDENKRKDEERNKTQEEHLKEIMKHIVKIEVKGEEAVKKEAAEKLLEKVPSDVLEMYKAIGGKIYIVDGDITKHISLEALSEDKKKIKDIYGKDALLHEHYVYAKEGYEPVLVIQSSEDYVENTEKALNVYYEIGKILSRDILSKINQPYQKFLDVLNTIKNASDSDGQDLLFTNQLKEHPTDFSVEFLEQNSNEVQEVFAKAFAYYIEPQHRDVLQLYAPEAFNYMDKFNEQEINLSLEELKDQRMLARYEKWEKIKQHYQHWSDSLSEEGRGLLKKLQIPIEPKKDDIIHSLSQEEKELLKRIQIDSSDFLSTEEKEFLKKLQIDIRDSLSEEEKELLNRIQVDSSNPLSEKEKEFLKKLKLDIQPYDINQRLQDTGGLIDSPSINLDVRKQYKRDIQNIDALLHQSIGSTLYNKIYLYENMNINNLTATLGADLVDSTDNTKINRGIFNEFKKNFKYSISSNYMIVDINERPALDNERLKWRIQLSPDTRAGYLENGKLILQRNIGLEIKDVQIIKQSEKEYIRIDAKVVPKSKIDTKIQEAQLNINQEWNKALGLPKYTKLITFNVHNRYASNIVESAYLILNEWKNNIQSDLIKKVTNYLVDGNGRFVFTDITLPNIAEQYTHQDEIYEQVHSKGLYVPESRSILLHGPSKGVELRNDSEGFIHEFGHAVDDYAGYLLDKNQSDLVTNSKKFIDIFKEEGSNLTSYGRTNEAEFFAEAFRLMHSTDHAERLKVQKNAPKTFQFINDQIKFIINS
BJeLR lethal: BJeLR cell viability loss. BJeLR (HRASV12) viability, CellTiter-Glo ATP luminescence, 48 h. inhibition, % (no concentration beside the values). hit rate 0.17% among 300,000; in the data active means inhibition above about 50%; inconclusive means no clear call, values can overlap the other calls
BoNT A protease: blocks Botulinum neurotoxin A light chain protease. multiplex microsphere protease substrate cleavage, flow cytometry. inhibition, % at 10 µM. hit rate 0.17% among 360,000. AID 588499; further: plate controls were buffer without enzyme for full effect and enzyme alone for no effect
Autofluor counter: compound fluorescence in toxin protease inhibitor counterscreen | compound autofluorescence counterscreen, microsphere flow cytometry; hits give high values | fluorescence intensity (no concentration beside the values) | hit rate 3.1% among 360,000; in the data active means fluorescence intensity above about 16000; inconclusive means no clear call, values can overlap the other calls
Starred values were filed as active, the others as inactive. Unless noted, no stated cut-off is given here; in the data, active means inhibition above about 30%; inconclusive means no clear call, values can overlap the other calls; inactive means below that.

CCCC(=O)N1CCC1(C)C(=O)NS(=O)(=O)c1ccccc1 (stereo not given) was read as Vc quorum ag inactive, BoNT-F LC inh 0, Anthrax LF prot -6, BoNT A protease 0 and Autofluor counter 3552.
Screening O=c1oc2ccccc2cc1-c1nc2c(s1)CCc1ccccc1-2 returned Vc quorum ag -1, BoNT-F LC inh 18, Anthrax LF prot 27, BJeLR lethal 9, BoNT A protease 64* and Autofluor counter 3123.
For Cc1ccc(F)c(C(=O)N2CCCC(C)(C(=O)NS(=O)(=O)C3CC3)C2)c1F (stereo not given) the results were Vc quorum ag inactive, BoNT-F LC inh -5, Anthrax LF prot -3, BoNT A protease 0 and Autofluor counter 3108.
`Cc1ccsc1C1C2=C(CCCC2=O)Nc2ncnn21` (stereo not given) gave Vc quorum ag inactive, BoNT-F LC inh -3, Anthrax LF prot 2, BoNT A protease 0 and Autofluor counter 22735*.
Screening COc1cccc(-n2nnc3c(=O)n(Cc4ccccc4F)cnc32)c1 returned Vc quorum ag 0, BoNT-F LC inh -5, Anthrax LF prot 0, BJeLR lethal 0, BoNT A protease -3 and Autofluor counter 21710*.
For CCOc1ccc(C)cc1S(=O)(=O)N1CCCCC1 the results were Vc quorum ag inactive, BoNT-F LC inh 0, Anthrax LF prot 0, BJeLR lethal 1, BoNT A protease inconclusive and Autofluor counter 21517*.
Screening COc1cccc(-c2cnc(C(O)c3ccc(C(C)(C)C)cc3)[nH]2)c1 (stereo not given) returned Vc quorum ag inactive, BoNT-F LC inh -6, Anthrax LF prot -5, BoNT A protease -1 and Autofluor counter 3667.
Screening Fc1cccc(Cc2c(C3CCCCC3)nc3c4ccccc4ccn23)c1 returned BoNT-F LC inh -3, Anthrax LF prot 4, BoNT A protease 1 and Autofluor counter 6898.
For CCCS(=O)(=O)NC(=O)C1(C)CCCN(C(=O)c2c(OC)cccc2OC)C1 (stereo not given) the results were Vc quorum ag 1, BoNT-F LC inh 0, Anthrax LF prot -4, BoNT A protease 0 and Autofluor counter 3965.
O=C(c1ccco1)N(c1ccccn1)c1ccccn1 was read as Vc quorum ag -1, BoNT-F LC inh 0, Anthrax LF prot -2, BJeLR lethal -3, BoNT A protease inconclusive and Autofluor counter 22821*.
COc1ccc(NC(=O)C2CCCN(c3c4c(nc5ncnn35)CCC4)C2)cc1 (stereo not given) was read as Vc quorum ag 0, BoNT-F LC inh 1, Anthrax LF prot -2, BJeLR lethal 9, BoNT A protease 0 and Autofluor counter 23021*.
`O=C(CCc1ccccc1)n1nc(-c2ccccc2)nc1NCc1ccco1` gave Vc quorum ag 1, BoNT-F LC inh -4, Anthrax LF prot -5, BJeLR lethal -3, BoNT A protease -3 and Autofluor counter 23164*.
`C/C(=C\C(=O)O)C(=O)Nc1nccs1` gave Vc quorum ag inactive, BoNT-F LC inh inconclusive, Anthrax LF prot 2, BJeLR lethal 7, BoNT A protease 1 and Autofluor counter 4082.
Screening O=C(CN1CCN(CCN2C(=O)c3cccc4cccc(c34)C2=O)CC1)c1ccc(F)cc1 returned Vc quorum ag inactive, BoNT-F LC inh 1, Anthrax LF prot 6, BJeLR lethal 5, BoNT A protease 5 and Autofluor counter 22837*.
`CCN1C(=O)/C(=C/C=C2\N(CC)c3cc(S(=O)(=O)N(C)C)ccc3N2c2ccccc2)SC1=S` gave Vc quorum ag 0, BoNT-F LC inh 14, Anthrax LF prot 38*, BJeLR lethal 30, BoNT A protease 89* and Autofluor counter 6004.
CCc1nc2c(OCc3ccc(C(F)(F)F)cc3)cccn2c1N(C)C(=O)C1CC1 was read as Vc quorum ag 1, BoNT-F LC inh -1, Anthrax LF prot 1, BoNT A protease 0 and Autofluor counter 3538.
For COC(=O)CSc1nnc(-c2ccc(S(=O)(=O)NCc3cccs3)cc2)o1 the results were Vc quorum ag -2, BoNT-F LC inh 4, Anthrax LF prot 0, BoNT A protease 2 and Autofluor counter 21213*.
COc1cccc(C(C(=O)NC2CCCCC2)N(C(=O)Cc2cccs2)c2ccc(-n3cnnn3)c(OC)c2)c1 (stereo not given) was read as Vc quorum ag -6, BoNT-F LC inh 2, Anthrax LF prot -1, BJeLR lethal 5, BoNT A protease 0 and Autofluor counter 22984*.
COc1cccc(NC(=O)c2cccc(C(=O)Nc3cccc(OC)c3)n2)c1 was read as Vc quorum ag inactive, BoNT-F LC inh 3, Anthrax LF prot 2, BJeLR lethal 0, BoNT A protease 0 and Autofluor counter 6169.
`Cc1c(C(=O)NCc2cccnc2)oc2ccccc12` gave Vc quorum ag inactive, BoNT-F LC inh -3, Anthrax LF prot -1, BJeLR lethal -2, BoNT A protease -1 and Autofluor counter 23977*.
`Cc1ccc(C(=O)Cn2c(=N)n(CCN3CCOCC3)c3ccccc32)cc1` gave Vc quorum ag 0, BoNT-F LC inh -3, Anthrax LF prot 1, BoNT A protease 0 and Autofluor counter 4052.
CCOC(=O)C1=C(C)Nc2sc(C(=O)c3ccc(OC)cc3)c(N)c2C1c1ccc(C(=O)OC)cc1 (stereo not given) was read as Vc quorum ag 0, BoNT-F LC inh 12, Anthrax LF prot 21, BJeLR lethal 3, BoNT A protease 30* and Autofluor counter 9298.
Screening COC(=O)C1[C@H]2C(=O)N(Cc3cccs3)C[C@]23C=C[C@H]1O3 (stereo not given in full) returned Vc quorum ag inactive, BoNT-F LC inh -3, Anthrax LF prot -1, BJeLR lethal -2, BoNT A protease -1 and Autofluor counter 23081*.
CCOC(=O)C1(CCOc2ccccc2)CCN(Cc2ccc(F)c(OC)c2)CC1 was read as Vc quorum ag inactive, BoNT-F LC inh 40*, Anthrax LF prot -18, BJeLR lethal -3, BoNT A protease 0 and Autofluor counter 4428.
`CC1Cc2ccccc2N1c1ncnc2c1nnn2Cc1ccccc1Cl` (stereo not given) gave Vc quorum ag 1, BoNT-F LC inh 11, Anthrax LF prot -3, BJeLR lethal -10, BoNT A protease 0 and Autofluor counter 4737.
Screening CCOc1ccccc1NC(=O)C1C2C=CC(C2)C1C(=O)O (stereo not given) returned Vc quorum ag 0, BoNT-F LC inh -7, Anthrax LF prot -2, BJeLR lethal 0, BoNT A protease -4 and Autofluor counter 25672*.
`COc1ccc(/C=C/C(=O)NC(C)C)cc1Br` gave Vc quorum ag inactive, BoNT-F LC inh 1, Anthrax LF prot -1, BJeLR lethal 0, BoNT A protease 1 and Autofluor counter 22011*.
COc1ccc(C(O)c2nc(-c3cc(F)cc(Cl)c3)cs2)cc1 (stereo not given) was read as Vc quorum ag inactive, BoNT-F LC inh 0, Anthrax LF prot -6, BoNT A protease 0 and Autofluor counter 3627.
